Assay results as given in PubChem BioAssay AID1159580 (chemical genetic matrix, 2015).
Among all 5,500 compounds or so, about 2,000 (36%) were called active. About 18% were inconclusive and are not listed. The list shows a part of the results. A number with no mark means an inactive call. No stated cut-off is given here; in the data, active means normalized growth mostly below about 0.91 (no sharp cut-off); inconclusive means no clear call, values can overlap the other calls; inactive means mostly above about 0.92.

Assay: chemical genetic growth profiling, strain panel (AID 1159580);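 further: tested at 20 µM; growth read once vehicle control cultures reached saturation at 30 °C; 1 = growth at the plate median or of vehicle wells; lower values mean less growth of the strain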
Details: S. cerevisiae deletion strains, growth OD

For `O=C(Nc1cccc(Cl)c1)O/N=C1\CCCc2occc21`, the normalized growth (locus YAR019C, strain CDC15, hits give low values) was 0.937, the normalized growth (locus YBL105C, strain PKC1, hits give low values) was 0.952 and the normalized growth (locus YBR135W, strain CKS1, hits give low values) was 0.936. It also gave a normalized growth (locus YBR136W, strain MEC1, hits give low values) of 0.939, a normalized growth (locus YBR160W, strain CDC28, hits give low values) of 0.943 and a normalized growth (locus YDL017W, strain CDC7, hits give low values) of 0.949. For the same compound, the normalized growth (locus YDL028C, strain MPS1, hits give low values) was 0.933, the normalized growth (locus YDL101C, strain DUN1, hits give low values) was 0.965 and the normalized growth (locus YDL108W, strain KIN28, hits give low values) was 0.929. The normalized growth (locus YDL132W, strain cdc53, hits give low values) was 0.917, the normalized growth (locus YDL214C, strain PRR2, hits give low values) was 0.809 and the normalized growth (locus YDR052C, strain DBF4, hits give low values) was 0.964. The normalized growth (locus YDR054C, strain cdc34, hits give low values) was 0.927, the normalized growth (locus YDR226W, strain ADK1, hits give low values) was 0.945 and the normalized growth (locus YDR477W, strain SNF1, hits give low values) was 0.798. The normalized growth (locus YER123W, strain YCK3, hits give low values) was 0.759, the normalized growth (locus YER133W, strain GLC7, hits give low values) was 0.789 and the normalized growth (locus YFL009W, strain cdc4, hits give low values) was 0.925. It also gave a normalized growth (locus YFL029C, strain CAK1, hits give low values) of 0.941, a normalized growth (locus YFR003C, strain YPI1, hits give low values) of 0.937 and a normalized growth (locus YFR019W, strain FAB1, hits give low values) of 0.944. The normalized growth (locus YFR028C, strain CDC14, hits give low values) was 0.935, the normalized growth (locus YGR040W, strain KSS1, hits give low values) was 0.83 and the normalized growth (locus YGR052W, strain FMP48, hits give low values) was 0.8. The normalized growth (locus YGR092W, strain DBF2, hits give low values) was 0.69, the normalized growth (locus YHR030C, strain SLT2, hits give low values) was 0.649 (active) and the normalized growth (locus YHR079C, strain IRE1, hits give low values) was 0.667. For the same compound, the normalized growth (locus YHR082C, strain KSP1, hits give low values) was 0.752, the normalized growth (locus YHR205W, strain SCH9, hits give low values) was 0.659 and the normalized growth (locus YIL147C, strain SLN1, hits give low values) was 0.943. The normalized growth (locus YJL095W, strain BCK1, hits give low values) was 0.671, the normalized growth (locus YJL128C, strain PBS2, hits give low values) was 0.954 and the normalized growth (locus YJL157C, strain FAR1, hits give low values) was 0.842. The normalized growth (locus YJR016C, strain ILV3, hits give low values) was 0.931, the normalized growth (locus YJR066W, strain TOR1 (second series), hits give low values) was 0.86 and the normalized growth (locus YJR066W, strain TOR1, hits give low values) was 0.742. For the same compound, the normalized growth (locus YKL048C, strain ELM1, hits give low values) was 0.899, the normalized growth (locus YKL067W, strain YNK1, hits give low values) was 0.817 and the normalized growth (locus YKL101W, strain HSL1, hits give low values) was 0.829. For the same compound, the normalized growth (locus YKL193C, strain SDS22, hits give low values) was 0.926, the normalized growth (locus YKL203C, strain TOR2, hits give low values) was 0.792 and the normalized growth (locus YLR113W, strain HOG1, hits give low values) was 0.613 (active). It also gave a normalized growth (locus YLR133W, strain CKI1, hits give low values) of 0.843, a normalized growth (locus YLR403W, strain SFP1, hits give low values) of 0.748 and a normalized growth (locus YML070W, strain DAK1, hits give low values) of 0.788. The normalized growth (locus YMR001C, strain CDC5, hits give low values) was 0.935, the normalized growth (locus YMR205C, strain PFK2 (second series), hits give low values) was 0.831 and the normalized growth (locus YMR277W, strain FCP1, hits give low values) was 0.932. It also gave a normalized growth (locus YNL006W, strain LST8, hits give low values) of 0.939, a normalized growth (locus YNL020C, strain ARK1, hits give low values) of 0.828 and a normalized growth (locus YNL161W, strain CBK1, hits give low values) of 0.945. It also gave a normalized growth (locus YNL183C, strain NPR1, hits give low values) of 0.652, a normalized growth (locus YNL207W, strain RIO2, hits give low values) of 0.936 and a normalized growth (locus YNL222W, strain SSU72, hits give low values) of 0.929. It also gave a normalized growth (locus YNL307C, strain MCK1 (second series), hits give low values) of 0.83, a normalized growth (locus YOL078W, strain AVO1, hits give low values) of 0.923 and a normalized growth (locus YOL136C, strain PFK27, hits give low values) of 0.798. It also gave a normalized growth (locus YOR061W, strain CKA2, hits give low values) of 0.85, a normalized growth (locus YOR119C, strain RIO1, hits give low values) of 0.847 and a normalized growth (locus YOR231W, strain MKK1, hits give low values) of 0.672. For the same compound, the normalized growth (locus YOR329C, strain SCD5, hits give low values) was 0.959, the normalized growth (locus YPL031C, strain PHO85, hits give low values) was 0.741 and the normalized growth (locus YPL153C, strain RAD53, hits give low values) was 0.772. The normalized growth (locus YPL204W, strain HRR25, hits give low values) was 0.773, the normalized growth (locus YPL209C, strain IPL1, hits give low values) was 0.947 and the normalized growth (locus YPL256C, strain CLN2, hits give low values) was 0.631 (active). It also gave a normalized growth (locus YPR025C, strain CCL1, hits give low values) of 0.943, a normalized growth (locus YPR106W, strain ISR1, hits give low values) of 0.944 and a normalized growth (locus YPR111W, strain DBF20, hits give low values) of 0.918. For the same compound, the normalized growth (strain NNK1, hits give low values) was 0.927 and the normalized growth (strain TSCII, hits give low values) was 0.927.
